Measured values taken from PubChem BioAssay (NCI).
About 83,000 compounds went through this panel and 20% of them were active in at least one assay; those are over-represented in the sample as a whole.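 In brief: 96-well plates, 48 h treatment, single concentration, percent growth endpoint.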 Activity calls are given as the source filed them. The calls were made as follows: active = growth percent below 10; inactive = the rest.

Experiments:
Test in all cases: NCI-60 one-dose screen, 48 h (100 = growth as untreated, 0 = no growth, -100 = all killed)
Details in all cases: 10 µM unless noted
SR leukemia = tested on: SR leukemia
RPMI-8226 leukemia = tested on: RPMI-8226 leukemia
OVCAR-8 ovarian = tested on: OVCAR-8 ovarian
OVCAR-5 ovarian = tested on: OVCAR-5 ovarian
OVCAR-4 ovarian = tested on: OVCAR-4 ovarian
SK-OV-3 ovarian = tested on: SK-OV-3 ovarian
IGROV1 ovarian = tested on: IGROV1 ovarian
OVCAR-3 ovarian = tested on: OVCAR-3 ovarian
HS 578T breast = tested on: HS 578T breast
NCI/ADR-RES ovarian = tested on: NCI/ADR-RES ovarian
T-47D breast = tested on: T-47D breast
BT-549 breast = tested on: BT-549 breast
MDA-MB-435 melanoma = tested on: MDA-MB-435 melanoma
SW-620 colon = tested on: SW-620 colon
MCF7 breast = tested on: MCF7 breast
HCT-116 colon = tested on: HCT-116 colon
HCC-2998 colon = tested on: HCC-2998 colon
KM12 colon = tested on: KM12 colon
MDA-MB-468 breast = tested on: MDA-MB-468 breast

Measured: growth

Cc1cccc(NC(=O)[C@]23CCC(C)(C)CC2C2=CCC4[C@@]5(C)C[C@@H](O)[C@H](O)[C@@](C)(CO)C5CC[C@@]4(C)[C@]2(C)CC3)c1 (some centres not stated)
inactive: OVCAR-8 ovarian 39.3% | OVCAR-4 ovarian 23.5% | SK-OV-3 ovarian 36.9% | IGROV1 ovarian 35.6% | OVCAR-3 ovarian 41.3% | HS 578T breast 31% | T-47D breast 13.5% | MDA-MB-435 melanoma 25.5% | SW-620 colon 33.2%
active: SR leukemia -26% | RPMI-8226 leukemia 2.61% | OVCAR-5 ovarian -28.9% | NCI/ADR-RES ovarian 7.61% | BT-549 breast 8.83% | MCF7 breast -6.63% | HCT-116 colon 1.25% | HCC-2998 colon -64% | KM12 colon 3.56% | MDA-MB-468 breast -8.73%

COc1ccc(NC(=O)[C@H](C)N)cc1C(=O)Nc1cccc(C2CC(=O)c3c(cc(OC)c(OC)c3OC)O2)c1 (some centres not stated)
inactive: SR leukemia 63.8% | RPMI-8226 leukemia 55.3% | OVCAR-8 ovarian 68.8% | OVCAR-5 ovarian 104% | OVCAR-4 ovarian 81.7% | SK-OV-3 ovarian 146% | IGROV1 ovarian 98.7% | OVCAR-3 ovarian 91.9% | HS 578T breast 95.8% | NCI/ADR-RES ovarian 86.1% | T-47D breast 53.7% | BT-549 breast 67.3% | MDA-MB-435 melanoma 93.2% | SW-620 colon 99.4% | MCF7 breast 72.1% | HCT-116 colon 93.9% | HCC-2998 colon 109% | KM12 colon 87% | MDA-MB-468 breast 76.1%

Cc1ccc(Cc2cnc(NC(=O)c3ccc(/C=C4\SC(=S)N(C)C4=O)cc3)s2)cc1
inactive: SR leukemia 30% | RPMI-8226 leukemia 31.4% | OVCAR-8 ovarian 35.3% | OVCAR-5 ovarian 34.3% | OVCAR-4 ovarian 48.2% | SK-OV-3 ovarian 29.3% | IGROV1 ovarian 33% | HS 578T breast 39.2% | T-47D breast 23.9% | BT-549 breast 37.9% | SW-620 colon 35.8% | MCF7 breast 19.6% | HCT-116 colon 22.7% | HCC-2998 colon 41.1% | KM12 colon 11.2%
active: OVCAR-3 ovarian 3.26% | NCI/ADR-RES ovarian -28.5% | MDA-MB-435 melanoma -18.7% | MDA-MB-468 breast 4.76%

Cn1cc(-c2cc(N)n3nc(-c4cn(C)c5ccccc45)cc3n2)c2cc(Cl)ccc21
inactive: SK-OV-3 ovarian 72.1% | BT-549 breast 63%
active: SR leukemia 4.5% | RPMI-8226 leukemia -8.66% | OVCAR-8 ovarian -91% | OVCAR-5 ovarian -13.9% | OVCAR-4 ovarian -34.5% | IGROV1 ovarian -4.76% | OVCAR-3 ovarian -44.6% | HS 578T breast -11.1% | NCI/ADR-RES ovarian -11.5% | T-47D breast -30.9% | MDA-MB-435 melanoma -71.9% | SW-620 colon -35.3% | MCF7 breast -69.9% | HCT-116 colon -89.1% | HCC-2998 colon -73% | KM12 colon -50% | MDA-MB-468 breast -31.9%

O=C1c2c(c3c4cc(F)ccc4oc3c3[nH]c4ccc(Br)cc4c23)C(=O)N1O
active: SR leukemia 4.45% | SK-OV-3 ovarian 4.35% | HS 578T breast -4.24% | BT-549 breast 1.19%
inactive: RPMI-8226 leukemia 34.2% | OVCAR-8 ovarian 19.8% | OVCAR-5 ovarian 108% | OVCAR-4 ovarian 76.6% | IGROV1 ovarian 46.3% | OVCAR-3 ovarian 67.2% | NCI/ADR-RES ovarian 30.7% | T-47D breast 23.9% | MDA-MB-435 melanoma 37.1% | SW-620 colon 34.9% | MCF7 breast 15.6% | HCT-116 colon 34.5% | HCC-2998 colon 63.5% | KM12 colon 34.5% | MDA-MB-468 breast 46.4%

COc1cc2nc(SCc3ccccc3)n(-c3ccc(Cl)cc3)c(=O)c2cc1OC
active: SR leukemia 5.33% | OVCAR-8 ovarian -19.9% | OVCAR-4 ovarian -55.6% | SK-OV-3 ovarian -19.1% | IGROV1 ovarian 4.02% | OVCAR-3 ovarian -42.6% | HS 578T breast -9.89% | NCI/ADR-RES ovarian -30.4% | BT-549 breast 0.336% | SW-620 colon 9.44% | HCT-116 colon -41% | MDA-MB-468 breast -10.9%
inactive: RPMI-8226 leukemia 34% | OVCAR-5 ovarian 34.3% | T-47D breast 45% | MDA-MB-435 melanoma 30.3% | MCF7 breast 14.7% | HCC-2998 colon 20.3% | KM12 colon 40.5%

O=C(CSc1nc2ccccc2c(=O)[nH]1)NCCN1CCCCC1
inactive: SR leukemia 90.9% | RPMI-8226 leukemia 100% | OVCAR-8 ovarian 97.7% | OVCAR-5 ovarian 94.2% | OVCAR-4 ovarian 98.8% | SK-OV-3 ovarian 107% | IGROV1 ovarian 104% | OVCAR-3 ovarian 105% | HS 578T breast 94.1% | NCI/ADR-RES ovarian 102% | T-47D breast 100% | BT-549 breast 104% | MDA-MB-435 melanoma 95.1% | SW-620 colon 97% | MCF7 breast 90.8% | HCT-116 colon 104% | HCC-2998 colon 108% | KM12 colon 98.3% | MDA-MB-468 breast 96.9%

CN(C)CCn1c2ccccc2c2nc3cc4ccccc4cc3nc21
active: SR leukemia 5.18% | OVCAR-8 ovarian -46.8% | OVCAR-5 ovarian 8% | IGROV1 ovarian -9.73% | NCI/ADR-RES ovarian -19.4% | MDA-MB-435 melanoma -67% | SW-620 colon -58.3% | MCF7 breast -9.03% | HCT-116 colon -61.4% | HCC-2998 colon -82.1% | KM12 colon 4.87%
inactive: RPMI-8226 leukemia 14.4% | OVCAR-4 ovarian 48% | SK-OV-3 ovarian 45.5% | OVCAR-3 ovarian 46.6% | HS 578T breast 42.7% | T-47D breast 45.3% | BT-549 breast 52.8% | MDA-MB-468 breast 23.7%
